Records with an inconclusive call do not appear. Unmarked numbers belong to inactive results. The call rests on the fitted dose curve; in most records, active means well fitted cell-killing curve with a large enough effect in the repeat runs; inconclusive means weak or mixed curves, or effect the other way; inactive means flat fitted curve, though single readings scatter.

We go through 40 molecules from PubChem BioAssay (Tox21).
On the % scale 0 is the no-effect control and ±100 the full control effect.

This assay in a line: qHTS RealTime-Glo MT Cell Viability Assay in HEK293 cells - 40 hour (AID 1224874). Further: nearly all actives have a fitted effect of over 50% in size. The following applies: RealTime-Glo luminescence; max response: active compounds read low. The source says: U.S. Tox21 Program National Center for Advancing Translational Sciences [NCATS] NIH Chemical Genomics Center [NCGC] U.S. Environmental Protection Agency [EPA] National Institutes of Environmental Health Sciences [NIEHS] National Toxicology Program [NTP] U.S. Food and Drug Administration [FDA] Tox21 Assay Overview: Measure of cell viability is critical in the cell-base assay. Analysis of cell viability is necessary for the characterization of cell responses to cytotoxic drugs and environmental stress. A RealTime-Glo MT Cell Viability Assay to monitor cell viability in real time of continues cell culture during 40 hours of compound treatment was used to screen Tox21 10K library compounds in Hek293 cells. The RealTime-Glo MT Cell Viability Assay is a nonlytic, homogeneous, bioluminescent method to measure cell viability in real time using a simple, plate-based method. The assay involves adding NanoLuc luciferase and a cell-permeant prosubstrate to cells in culture. Viable cells reduce the proprietary prosubstrate to generate a substrate for NanoLuc luciferase. This substrate diffuses from cells into the surrounding culture medium, where it is rapidly used by the NanoLuc Enzyme to produce a luminescent signal. The signal correlates with the number of viable cells, making the assay well suited for cytotoxicity studies.
Tox21 Assay Protocol Summary: The mixture of Hek293 cell suspension and reagents were dispensed at 600cells/6 ul/well in 1536-well tissue culture treated black solid bottom plates using a Multidrop dispenser. After the assay plates were incubated at a 37 C/5% CO2 incubator for 5 hours, 23 nL of compounds dissolved in DMSO, positive and negative controls was transferred to the assay plate by a pintool work station. The plates were incubated at 37 C for 40 hours. The luminescence intensity were measured at 0h, 8h, 16h, 24h, 32h and 40h time points using ViewLux plate reader during compound treatment.
On the technique in general: qHTS replaces the single test concentration by a dilution series.
For `Cn1cnc2c(F)c(Nc3ccc(Br)cc3Cl)c(C(=O)NOCCO)cc21`, the max response was -9.97%.

Turning to `O=C1CCN(c2ccccc2)N1`, the max response was 4.28%.

For `CC(C)NC[C@@H](O)COc1cccc2ccccc12`, the max response is -27.3%.

Turning to `CN1CCN(c2c(F)cc3c(=O)c(C(=O)O)cn4c3c2SCC4)CC1`, the max response is 6.23%.

For the molecule `Cc1c(C(=O)NCCO)[n+](=O)c2ccccc2n1[O-]`, the max response is 0.805%.

With `CCN(CC)C(=O)N(CC)CC`, the max response was 4.58%.

`CCCCCOc1ccc(C2SC(=O)NC2=O)cc1OCC` (stereo not given): the max response was -9.78%.

Consider `CCOC(=O)CS`, for which the max response is -5.88%.

Take `CCOC(=O)c1ccccc1O`: the max response is 4.34%.

Regarding `C=CCCC=C`, the max response was 4.67%.

As to `COc1ccc(S(=O)(=O)Nc2nnc(CC(C)C)s2)cc1`, the max response was 6.93%.

As to `CCCCCCCCCCCCCCCCOP(=O)([O-])OCC[N+](C)(C)C`, the max response is -6.12%.

Consider `CO[C@@]1(NC(=O)CSCC#N)C(=O)N2C(C(=O)O)=C(CSc3nnnn3C)CS[C@@H]21`, for which the max response was 7.28%.

On to `FC(F)(F)c1ccccc1`, for which the max response was 11.8%.

`CC(C)=CCCC(C)CCOC=O` (stereo not given): the max response was 13.4%.

For `C=CC1CO1` (stereo not given), the max response is 6.13%.

As for `CCNCCO`, the max response is 9.13%.

Turning to `CCCCC(=O)O[C@]1(C(=O)CO)[C@H](C)C[C@H]2[C@@H]3CCC4=CC(=O)C=C[C@]4(C)[C@@]3(F)[C@@H](O)C[C@@]21C`, the max response is 0.0182%.

On to `Cc1cccc(C)c1NC(=O)CN1CCCCCC1`, for which the max response was 5.59%.

Consider `CC(CNC1CCCCC1)OC(=O)c1ccccc1` (stereo not given), for which the max response was -9.26%.

On to `CCC(=O)Nc1ccc(O)cc1`, for which the max response was 2.18%.

Regarding `ICCc1ccccc1`, the max response is 22.5%.

`O=C(O)[C@@H]1CSCN1`: the max response is 2.01%.

With `CN1CCN(c2c(F)cc3c(=O)c(C(=O)O)cn(CCF)c3c2F)CC1`, the max response is 10.4%.

As for `CCOC(=O)[C@H](CCc1ccccc1)N[C@@H](C)C(=O)N1Cc2cc(OC)c(OC)cc2C[C@H]1C(=O)O`, the max response was 3.96%.

With `O=C1CCCCC1C1CCCCC1` (stereo not given), the max response was 11.8%.

In the case of `O=C(C(Cl)Cl)N1CCOC12CCCCC2`, the max response was 12.9%.

As to `CC(C)S`, the max response was 0.674%.

For `CN1C(=O)CC(c2ccccc2)C1=O` (stereo not given), the max response was 11.9%.

`C=CC(C)(O)CC/C=C(\C)CCC=C(C)C` (stereo not given): the max response was -1.81%.

As for `Cc1ccc([N+](=O)[O-])c(N)c1`, the max response is -1.42%.

Consider `CNCCC(Oc1ccccc1OC)c1ccccc1` (stereo not given), for which the max response was -21.1%.

As for `CCc1nnc(NS(=O)(=O)c2ccc(N)cc2)s1`, the max response is 6.63%.

With `CN(C)Cc1ccccc1`, the max response is 7.47%.

For `COc1ccccc1OCC(O)COC(N)=O` (stereo not given), the max response is 12.1%.

Regarding `O=Cc1ccc(F)c(Br)c1`, the max response is 3.83%.

Consider `CCCOc1ccc2c(c1)CC[C@@H]1[C@@H]2CC[C@]2(C)C(OC)CC[C@@H]12` (stereo not given in full), for which the max response is 6.13%.

`CCCC1CCC(=O)O1` (stereo not given): the max response was 4.54%.

With `CN1CCN(C2=Nc3ccccc3Oc3ccc(Cl)cc32)CC1`, the max response is -25.8%.

As for `COC(C)CCO` (stereo not given), the max response was 6.13%.
